This is one part of a sample in which hits are shown more often than they occur.
CD40 NFkB inh: inhibitors of CD40-induced NF-kB signaling, primary screen, BL2 cells, luciferase reporter, single point; CD40L-induced, 4 h; inhibition, % at 10 µM; 83,000 compounds, 0.94% hits; AID 1053188, 2014;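 active = mean inhibition of at least 50% with a set share of replicates also reaching that level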
Hits are given with their value; – = inactive; ! = repeats disagree.

SMILES	CD40 NFkB inh
c1ccc(CN=C2NN=C(c3cc4ccccc4o3)CS2)cc1	–
CN(C)C(=O)c1ccc(-c2ccc3c(c2)[C@H]2[C@H](CCN2S(=O)(=O)c2cn(C)cn2)[C@@H](CO)N3)cc1	–
COC(=O)CCNS(=O)(=O)c1ccc2ccccc2c1	–
C[C@@H](NC(=O)C[C@@H]1C[C@@H]2c3cc(NC(=O)NC4CCCC4)ccc3O[C@@H]2[C@H](CO)O1)c1ccccc1	–
Cc1ccc(NCC(=O)N/N=C/c2ccncc2)cc1	–
CC(=O)Nc1ccc2c(c1)C(=O)N(C)C[C@H](C)[C@@H](CN(C)C(C)=O)O2	–
O=C(CN1CCCC1)N1c2ccccc2Sc2ccccc21	–
O=C(Nc1ccc2c(c1)CCC2)c1cccs1	–
C[C@H]1CN([C@@H](C)CO)C(=O)c2ccccc2-c2ccccc2CO[C@H]1CN(C)S(=O)(=O)c1cccc(F)c1	–
CN(C)CC(=O)N1[C@@H]2c3ccc(C4=CCCCC4)c(=O)n3C[C@@H]2[C@@H](CO)[C@@H]1C(=O)Nc1nccs1	–
CNC(=O)OCc1nc(SSC(C)(C)C)n(C)c1COC(=O)NC	96.1
COc1ccc(NC(=O)CN(C)C(=O)c2cc(-c3ccco3)nc3ccccc23)cc1	–
COc1cccc(S(=O)(=O)N2CC[C@@H]3[C@@H](CO)Nc4ccc(C#Cc5cccnc5)cc4[C@@H]32)c1	–
CCOC(=O)N(C)C[C@H]1OCc2cn(nn2)CCCC(=O)N([C@@H](C)CO)C[C@H]1C	–
C[C@H]1CN(C)C(=O)Cc2cc(N(C)C)ccc2O[C@@H]1CN(C)C	–
COC(=O)[C@@H]1[C@@H](CO)[C@@H]2Cn3c(ccc(C4=CCCCC4)c3=O)[C@@H]2N1C(=O)C1CCCC1	–
C/C=C/c1ccc([C@H]2[C@@H](CO)N(C(=O)CC)[C@H]2CN(C)Cc2cncnc2)cc1	–
COc1ccc(CN(C)C[C@@H]2Oc3ccc(NC(=O)Nc4c(C)noc4C)cc3C(=O)N([C@@H](C)CO)C[C@H]2C)cc1	–
C[C@H](CO)N1C[C@H](C)[C@H](CN(C)Cc2cccnc2)Oc2ncc(-c3ccc(C#N)cc3)cc2C1=O	–
COc1ccc(S(=O)(=O)Nc2ccc3c(c2)OC[C@H](C)NC[C@@H](C)[C@@H](OC)CN(C)C3=O)cc1	–
N#C[C@H]1[C@@H](c2ccccc2C2=CCCCC2)[C@H](CO)N1S(=O)(=O)c1cccc(F)c1	–
c1ccc2oc(C3=NNC(=NC4CC4)SC3)cc2c1	66
CCCNC(=O)N1[C@H](CO)[C@@H](c2ccc(C3=CCCCC3)cc2)[C@@H]1C#N	–
Cc1cccc(-c2ccc([C@H]3[C@@H](CO)N4CCCCN(S(=O)(=O)c5ccccc5F)C[C@@H]34)cc2)c1	–
O=C(Nc1nc2ccccc2s1)c1cnccn1	–
SMILES	CD40 NFkB inh
C[C@@H](NC(=O)[C@@H]1[C@@H](CO)[C@@H]2Cn3c(cccc3=O)[C@H]1N2Cc1ccncc1)c1ccccc1	–
CC(=O)N/C(N)=N/c1nc(=O)c2ccccc2s1	–
CCOC(=O)C1=C(COC(=O)c2ccccc2OC)NC(=O)NC1C (stereo not given)	–
Cc1[nH]c2ccccc2c1C(c1ccccn1)N1CCC(C(N)=O)CC1 (stereo not given)	62
COc1ccc2c3c(n(C)c2c1)[C@H](CO)N(C(=O)Nc1ccc(F)cc1)CC31CN(C(=O)Cc2ccncc2)C1	–
C=CC(=O)N1C/C(=C/c2ccc(Cl)cc2)C(=O)/C(=C\c2ccc(Cl)cc2)C1	92.8
C[C@@H]1CN([C@H](C)CO)C(=O)CCCn2cc(nn2)CO[C@@H]1CN(C)S(=O)(=O)c1cccs1	–
C[C@H]1CN(C)C(=O)Cc2cc(N(C)C)ccc2O[C@H]1CN(C)C	–
Cc1cc(SCC(=O)NC2(C#N)CCCCC2)nc2c(C)cccc12	–
Cc1c(CCOC(=O)CC23CC4CC(CC(C)(C4)C2)C3)sc[n+]1CC(=O)c1ccccc1	70
Cc1ccc(CONC(=O)c2ccc([N+](=O)[O-])cc2)cc1	–
O=C(NCCc1ccncc1)[C@@H]1[C@@H](CO)[C@@H]2Cn3c(ccc(-c4ccncc4)c3=O)[C@H]1N2	–
COc1ccc2[nH]c3c(NCCCN4CCCC4=O)ncnc3c2c1	–
C=CC[n+]1c(/C=C2\C=Cc3cc(C)ccc3N2CC)ccc2ccccc21	65
O=C(NCCc1ccccc1)[C@H]1[C@H](CO)[C@H]2Cn3c(cccc3=O)[C@@H]1N2C(=O)C1CC1	–
Cc1[nH]c2ccccc2c1C(c1ccncc1)N1CCN(c2ccccn2)CC1 (stereo not given)	–
CCCCn1c(NC(=O)c2ccc(Br)o2)c(S(=O)(=O)c2ccccc2)c2nc3ccccc3nc21	66
CN(C)C(=O)[C@@H]1[C@@H](CO)[C@@H]2Cn3c(ccc(-c4ccncc4)c3=O)[C@@H]2N1Cc1ccccc1	–
COC(=O)c1ccc(OC(=O)CCS(=O)(=O)c2ccc(C)cc2)cc1	–
Cc1ccc(S(=O)c2ccc([N+](=O)[O-])c3nonc23)cc1 (stereo not given)	87.5
O=C(c1ccc(F)cc1)N1CC[C@@H]2[C@H](CO)Nc3ccc(C#Cc4ccccc4F)cc3[C@@H]21	–
CC(C)NC(=O)N1C[C@@H]2[C@H](c3ccccc31)[C@@H](CO)N2C(=O)C1CCCC1	–
COc1ccc(-c2c[n+](CC(=O)OC3CC(C)CCC3C(C)C)c3n2CCC3)cc1 (stereo not given)	78.5
N#C[C@@H]1[C@@H](c2ccc(C#Cc3cccnc3)cc2)[C@@H](CO)N1C(=O)C1CCCC1	–
CC(NCC(O)COCCC12CC3CC(CC(C3)C1)C2)c1ccccc1 (stereo not given)	86

Screening data: PubChem BioAssay, Broad Institute
